ABHD5 PLIN5 PPI – ABHD5-PLIN5 interaction inhibitors, primary screen, cell lysate, split luciferase complementation, luminescence; Perilipin-5 (Homo sapiens) + 1-acylglycerol-3-phosphate O-acyltransferase ABHD5 (Homo …; 0.78% of 360,000 active; inhibition, % at 4 µM; Split G. princeps luciferase complementation, 4 h;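 active = inhibition above the mean inhibition across every tested compound plus 3 SD, cut at about 22% in these data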;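 also: 0% = DMSO only wells and the 100% control is not disclosed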
m5-HT2A agonist – mouse Htr2a agonists via beta-arrestin recruitment, primary screen, cell-based, luminescence | 5-hydroxytryptamine receptor 2A (Mus musculus), P35363 | CHO-K1 mHTR2A beta-arrestin complementation; percent of 30 µM serotonin response | activation, % at 7.6 µM | 0.66% of 360,000 active;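 active = activation above a run cutoff, the mean activation of all tested compounds plus 3 SD, cut at about 14% in these data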;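 also: 0% = plate median of compound wells and 100% = 30 µM serotonin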
TLR9-MyD88 inh – inhibitors of TLR9-MyD88 association in cells, primary screen, cell-based, CHO, BLA complementation, fluorescence; Toll-like receptor 9 (Homo sapiens) + Myeloid differentiation primary response protein …; AID 504734, 2011; inhibition, % at 4.98 µM; 0.21% of 340,000 active; CCF4 FRET ratio;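 active = inhibition above the mean over all tested compounds plus 3 SD, cut at about 21% in these data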;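 also: 0% = DMSO only wells and 100% = clavulanate BLA inhibitor control wells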
TLR4-MyD88 BLA – inhibitors of TLR4-MyD88 association in cells, primary screen, cell-based, HeLa CL3-4, BLA complementation, FRET ratio. 0.18% of 200,000 active. inhibition, % at 8.4 µM. HeLa CL3-4 TLR4/MyD88 BLA complementation. AID 861, 2007. Toll-like receptor 4 (Homo sapiens) + Myeloid differentiation primary response protein …; in the data active = inhibition above about 25%;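 also: 0% = vehicle and 100% = reference inhibitor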
NOD2 RIPK2 PPI – NOD2-RIPK2 binding disruptors in cells, primary screen, fluorescence, CHO cells, BLA complementation; Receptor-interacting serine/threonine-protein kinase 2 (Homo sapiens), O43353; CCF4 ratio; inhibition, % at 4.98 µM; 0.38% of 360,000 active; AID 624267, 2012; in the data active = inhibition above about 21%;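 also: 0% = vehicle only and 100% = reference blocker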
CRFR2-BP antag – antagonists of CRF-BP/CRF-R2 complex, primary screen, cell-based, HEK293, calcium dye fluorescence, uHTS; AID 588475, 2011; CRF-induced calcium fluorescence; inhibition, % at 11.8 µM; 0.59% of 350,000 active;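 active = inhibition of the ligand-induced calcium signal above about 50% at the single tested concentration, limit read from the data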
NOD2-RIPK2 conf – NOD2-RIPK2 binding disruptors, retest, confirmation, fluorescence, CHO cells, BLA complementation, triplicate; AID 624370, 2012; CCF4 FRET; inhibition, % at 4.98 µM; 70% of 1,200 active; shares compounds with NOD2 RIPK2 PPI;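 active = mean inhibition across replicates above a set limit taken from the earlier primary screen, cut at about 21% in these data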;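 also: 0% = DMSO-only wells and the high end = clavulanate BLA-blocked wells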
NOD2 BLA counter – hits BLA reporter in NOD2-RIPK2 inhibitor counterscreen; shares compounds with NOD2 RIPK2 PPI; CHO BLA reporter, CCF4 FRET ratio; inhibition, % at 4.98 µM; 57% of 1,200 active; AID 624371;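 active = mean inhibition above the low-control mean inhibition plus three low-control SD, cut at about 11% in these data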;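 also: 0% = DMSO only wells and 100% = clavulanate high control wells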
Active calls of the source: *; x = no result given. In the library only some 2.4% were active in any assay of this set; here they are far more common.

SMILES	ABHD5 PLIN5 PPI	m5-HT2A agonist	TLR9-MyD88 inh	TLR4-MyD88 BLA	NOD2 RIPK2 PPI	CRFR2-BP antag	NOD2-RIPK2 conf	NOD2 BLA counter
Cc1cccc(-c2ccc([N+](=O)[O-])cc2CN2CCN(c3ncc(Cc4ccccc4)cn3)CC2)c1	-5	8	x	x	-3	x	x	x
CN1CCN(c2ccc(NC(=O)c3ccc([N+](=O)[O-])o3)cc2Cl)CC1	1	-3	9	x	23*	-6	20	17*
O/N=C\c1ccc(-c2ccccc2)o1	-5	3	3	-3	6	19	x	x
CC(c1ccccc1)n1c(CCCO)nc2ccccc21 (stereo not given)	6	-1	-6	x	24*	-8	2	-1
Cc1cc(C)c(S(=O)(=O)N(C)c2ccccc2)c(C)c1	-9	-1	-6	15	34*	30	-4	-2
COc1ccc(-c2csc(-c3cc4ccccc4oc3=N)n2)cc1	2	3	19	12	31*	4	16	23*
C(=Cc1c[nH]c2ccccc12)c1ccc2ccccc2n1	1	1	11	x	29*	-55	33*	47*
COc1ccc(N=C2S/C(=C\c3ccc(Cl)c([N+](=O)[O-])c3)C(=O)N2CCN(C)C)cc1	4	-7	11	x	44*	17	88*	-4
NC(=O)Cn1c(=O)n(Cc2ccccc2)c(=O)c2cccnc21	7	-3	1	x	-11	7	x	x
CC(NCc1ccc(OCc2ccc(Cl)cc2)cc1)C(O)c1ccccc1 (stereo not given)	18	-7	-2	5	23*	-18	20	9
CCCCCOc1ccc(Br)cc1/C(C)=N/NC1=NCCN1	7	-3	9	5	23*	-16	22*	-2
O=C(NCc1ccccc1)C(c1ccncc1)n1c(=O)c(-c2cc3ccccc3[nH]2)nc2ccccc21 (stereo not given)	0	-4	x	x	54*	x	51*	67*
CC1(C(=O)NC2CCCCC2)CCC(=O)N1CCOc1ccccc1 (stereo not given)	6	5	x	x	-3	x	x	x
CCOc1ccc(Cl)cc1-c1cc(C(=O)NCc2ccccc2OC)[nH]n1	0	-6	x	x	-2	x	x	x
Clc1ccc(CSc2nnc(-c3ccccn3)n2Cc2ccco2)cc1Cl	-2	-10	x	x	1	x	x	x
CC(NC(=O)c1ccccc1Cl)C(=O)O (stereo not given)	-1	7	2	4	-10	1	x	x
Cc1c(C(=O)N2CCCC2)oc2c1-c1[nH]ncc1CC2	-7	-3	0	-9	21*	18	4	0
COC(=O)C12OCC34C(CC5C(C)=C(O)C(=O)CC5(C)C3C(O)C1O)OC(=O)C(OC(=O)C=C(C)C)C24 (stereo not given)	-5	2	-10	x	28*	5	25*	-5
COc1ccc(-c2nn(-c3ccccc3)cc2/C=C/C(=O)OCC(=O)Nc2cccc(C#N)c2)cc1	-5	6	-6	-2	36*	-18	-2	-10
CS(=O)(=O)Nc1cccc(NC(=O)c2cccc3c(-c4ccc(F)c(F)c4)coc23)c1	-4	-1	x	x	-3	x	x	x
COc1ccc(/C=C/C(=O)NCCc2ccc(OC)c(OC)c2)cc1	-6	-3	3	-13	-2	-14	x	x
COc1ccc(NS(=O)(=O)c2cn(C)cn2)cc1	-3	3	-9	x	-4	0	x	x
CCC(=O)Oc1ccc2c(c1)O/C(=C\c1ccco1)C2=O	15	-1	x	x	44*	-33	56*	61*
CCCCN1C(=O)C(CC(=O)NCC2CCCCC2)CC(C(=O)N2CCCCCC2)=C1C (stereo not given)	1	0	x	x	-6	x	x	x
Cc1cccc(C)c1NC(=O)C(C1CC1)n1c(=O)c(-c2cc3ccccc3[nH]2)nc2ccccc21 (stereo not given)	2	6	x	x	47*	x	42*	67*
SMILES	ABHD5 PLIN5 PPI	m5-HT2A agonist	TLR9-MyD88 inh	TLR4-MyD88 BLA	NOD2 RIPK2 PPI	CRFR2-BP antag	NOD2-RIPK2 conf	NOD2 BLA counter
CCCCC/C=C/C1=CC(=O)C[C@H](c2ccc(OC)cc2)C1	4	-1	-1	x	2	3	x	x
O=C1NC[C@H](CCCCN2C[C@H](Cc3ccc(O)cc3)N(CCC3CCCCC3)C(=O)C2=O)N(CCC2CCCCC2)C1=O	3	0	x	x	-2	x	x	x
CCC1(C)Cc2ccccc2-c2c1c(=O)n(-c1ccc(C)cc1)c1nnnn21 (stereo not given)	2	7	-14	2	0	-14	x	x
CCOC(=O)CNC(=O)CSc1nnc(-c2cccc(C)c2)n1-c1ccc(OC)cc1	-1	0	3	0	9	15	x	x
CN(CC1COCCO1)c1nc2nonc2nc1N1CCSCC1 (stereo not given)	1	5	-16	-23	34*	9	-2	2
Cc1ccc2nc(C3CCCCC3)c(CC(C)(C)C)n2c1	0	3	x	x	0	x	x	x
CN(C)C(=O)c1cccc(-c2cnc3c(NC=O)cc(-c4ccc(N(C)C)cc4)cn23)c1	-8	-5	x	x	8	x	x	x
CC1(C(=O)NS(=O)(=O)c2ccc(Br)cc2)CCN1C(=O)c1cccc(F)c1 (stereo not given)	-1	-3	x	x	8	x	x	x
CN1OC[C@@H]2CN(C(=O)C(C)(C)C)[C@H](c3cccc(Oc4ccccc4)c3)C[C@@H]21	5	5	-11	x	-2	-4	x	x
Cc1cccc(NS(=O)(=O)c2ccc(-c3cnc(C4CC4)o3)cc2)c1C	0	6	2	x	26*	1	14	-1
CCNC(=O)C1(C)CCN(C(=O)c2cc(OC)c(OC)c(OC)c2)C1 (stereo not given)	0	-2	x	x	6	x	x	x
COc1ccc(-c2cc(C(=O)NC3CCCCC3)no2)cc1OC	3	-7	-20	x	58*	-9	6	2
CS(=O)(=O)c1ccc(S(=O)CC(=O)OCc2ccccc2)c([N+](=O)[O-])c1 (stereo not given)	40*	-6	12	16	25*	53*	56*	25*
OC[C@H]1O[C@@H](c2nc(-c3ccc(Br)cc3)no2)C[C@@H]1O	-5	2	x	x	6	x	x	x
CC(/C=C\c1ccccc1)=C/C(=O)O	-2	4	-3	x	2	-8	x	x
